# From PubChem BioAssay
# “And” between values parts separate entries of the source, which are not always exact repeats. Equal entries are not always repeated. The source made the active and inactive calls.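 Rule for the calls, unless noted: active = mean z-score across replicates of 1.96 or higher in either the MELAS or the Rieske mutant cell line; inactive = the rest.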
# What was measured:
# [1] = compounds altering viability of human ES cells (AID 493140; call rule not given here;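 note: cells exposed to compounds for four days before counting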); conditions: human embryonic stem cell survival screen; stronger effect = higher value
# [2] = P. berghei load reduction in hepatocytes – cell-based, HepG2, luciferase luminescence, HepG2 viability, primary screen (AID 624349; in the data active = parasite load remaining mostly below about 12%, no sharp cut-off; inactive = mostly above about 10%;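 note: 100% = mean of DMSO negative control wells on the same plate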); conditions: P. berghei liver stage in HepG2, luciferase luminescence, concentration not given here; parasite load remaining: stronger effect = lower value; viability: measured here: HepG2 viability without parasites
# [3] = stimulators of insulin release from INS-1E, primary screen, cell-based, 5 mM glucose, NPC library (AID 1117329;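 active = compound raises insulin release from rat beta cells at 5 mM glucose, no numeric limit stated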); conditions: rat INS-1E insulin secretion, at 10 µM, stronger effect = higher value
# [4] = growth inhibition of GSK3B-pretreated HCT116 cells – cell-based, CellTiter-Glo, 0.2 to 20 µM (AID 1117336;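 active = compounds lowering colon cancer cell viability after pretreatment blocking the GSK3B kinase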); conditions: HCT116 viability after GSK3B inhibitor, at 20 µM, stronger effect = higher value
# [5] = inhibition of endothelial tube formation, primary screen, imaging, VEGF stimulated, CD31 staining, tube area, NPC library (AID 1117340;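 active = compound that reduces growth-factor-driven endothelial tube area in a mixed cell culture, no cutoff stated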); conditions: VEGF-stimulated ADSC/ECFC co-culture, at 10 µM, stronger effect = higher value
# [6] = GLP1 release stimulators, primary, NCI-H716, NPC library (AID 1117341;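 active = compound raises GLP1 secretion from the human gut endocrine cells, with no numeric limit stated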); conditions: NCI-H716 cells, at 10 µM, stronger effect = higher value
# [7] = HCT116 colon cancer cell growth inhibition, primary screen, CellTiter-Glo luminescence, NPC library (AID 1117342;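 active = compounds that lower survival of HCT116 colon cancer cells in the luminescence readout, no numeric limit stated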); conditions: at 20 µM (top of the series)
# [8] = reduced SW480 viability measured with CellTiter-Glo, NPC library, primary (AID 1117343;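 active = compounds that lower viability of the colon cancer cells in the luminescence readout, with no numeric limit stated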); conditions: CellTiter-Glo luminescence; at 20 µM (top of the series) unless noted
# [9] = NPC library primary testing for decreased DLD-1 cell viability via CellTiter-Glo (AID 1117346;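 active = compounds that lower survival of DLD-1 colon cancer cells in the luminescence readout, no cutoff given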); conditions: DLD-1 viability, CellTiter-Glo luminescence; at 20 µM (top of the series)
# [10] = EMT-state selective cytotoxicity in co-culture – imaging, PC-3E GFP, TEM4-18 mCherry, primary screen (AID 1345086;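 active = compounds killing one labelled cell type while sparing the other, by normalised counts and ratio limits, not self-fluorescent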;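 for all read-outs here: cells exposed to compound for 72 h before imaging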;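 for red/green cell ratio (normalised): normalised mesenchymal count divided by normalised epithelial count so high means epithelial killing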); conditions: PC-3E GFP / TEM4-18 mCherry co-culture, imaging cell counts, at 1 µM; for red/green cell ratio (normalised): actives lie on both sides, counts scaled to control wells, 1 = unselective
# [11] = MELAS cybrid and Rieske KO viability enhancers – cell-based, MELAS cybrids, Rieske KO mouse fibroblasts, CellTiter-Glo, primary screen (AID 1508586); conditions: low glucose;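 note: z relative to plate mean and SD of compound and empty wells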
# [12] = target: NAD(+) hydrolase SARM1 (Homo sapiens) (UniProt Q6SZW1); assay: blocking NAD cleavage by SARM1 SAM-TIR – cell lysate, NAD-Glo luminescence (AID 1508614;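 active = compound whose remaining NAD level is above about 45 nM, limit read from the data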;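 note: higher remaining NAD means stronger inhibition of SARM1 NADase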); conditions: SAM-TIR HEK293T lysate NADase, at 1 µM, stronger effect = higher value
# NAD(+) hydrolase SARM1 (Homo sapiens), sequence (Q6SZW1 whole entry, looked up): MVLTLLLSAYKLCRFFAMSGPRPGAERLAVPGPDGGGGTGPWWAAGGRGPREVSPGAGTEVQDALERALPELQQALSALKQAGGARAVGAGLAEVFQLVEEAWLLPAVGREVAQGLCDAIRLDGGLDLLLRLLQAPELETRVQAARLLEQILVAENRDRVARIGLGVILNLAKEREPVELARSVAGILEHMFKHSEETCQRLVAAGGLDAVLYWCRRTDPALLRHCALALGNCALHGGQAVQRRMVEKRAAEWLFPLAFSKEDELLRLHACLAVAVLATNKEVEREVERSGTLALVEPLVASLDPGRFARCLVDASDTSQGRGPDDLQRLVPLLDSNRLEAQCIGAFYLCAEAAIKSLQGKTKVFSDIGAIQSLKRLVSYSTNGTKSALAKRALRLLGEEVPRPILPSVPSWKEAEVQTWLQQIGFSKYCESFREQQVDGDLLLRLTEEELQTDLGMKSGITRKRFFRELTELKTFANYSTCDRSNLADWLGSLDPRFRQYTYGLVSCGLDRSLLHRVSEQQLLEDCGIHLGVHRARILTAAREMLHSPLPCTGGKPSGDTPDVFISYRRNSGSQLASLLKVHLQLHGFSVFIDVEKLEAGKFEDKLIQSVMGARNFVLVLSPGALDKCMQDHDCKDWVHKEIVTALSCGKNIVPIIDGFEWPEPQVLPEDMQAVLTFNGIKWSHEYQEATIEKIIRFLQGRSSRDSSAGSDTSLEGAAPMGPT
# [13] = galactose survival enhancers in mitochondrial complex I cybrids – cell-based, galactose medium, ATP luminescence, primary screen (AID 1645843;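 active = z-score of at least 1.8 in each of two replicates, scored against plate mean and spread of sample wells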;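 note: positive z means more ATP and so rescue of galactose-driven cybrid death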); conditions: complex I mutant cybrid cells, 72 h, stronger effect = higher value
# [14] = viability loss with induced miR-34 in A549 – imaging, A549 dox-inducible miR-34, nuclei and caspase counts, primary screen (AID 1347080;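 active = compounds whose cell count with miR-34 switched on is under 0.7 times the count with it off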); conditions: A549 miR-34 inducible, Hoechst nuclei count, 48 h
# [15] = target: Mitogen-activated protein kinase 7 (Homo sapiens) (UniProt Q13164); assay: Gal4-ERK5 driven luciferase induction – cell-based, HTS, primary screen (AID 1508626;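 active = luciferase signal above three times the same-plate solvent-only control wells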;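 note: luciferase driven by Gal4-ERK5 fusion binding five Gal4 sites before minimal TATA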); conditions: HeLa Gal4-ERK5 transactivation, 18 h, at 5 µM, stronger effect = higher value
# Mitogen-activated protein kinase 7 (Homo sapiens), sequence (Q13164 whole entry, looked up, the tested form may be a part): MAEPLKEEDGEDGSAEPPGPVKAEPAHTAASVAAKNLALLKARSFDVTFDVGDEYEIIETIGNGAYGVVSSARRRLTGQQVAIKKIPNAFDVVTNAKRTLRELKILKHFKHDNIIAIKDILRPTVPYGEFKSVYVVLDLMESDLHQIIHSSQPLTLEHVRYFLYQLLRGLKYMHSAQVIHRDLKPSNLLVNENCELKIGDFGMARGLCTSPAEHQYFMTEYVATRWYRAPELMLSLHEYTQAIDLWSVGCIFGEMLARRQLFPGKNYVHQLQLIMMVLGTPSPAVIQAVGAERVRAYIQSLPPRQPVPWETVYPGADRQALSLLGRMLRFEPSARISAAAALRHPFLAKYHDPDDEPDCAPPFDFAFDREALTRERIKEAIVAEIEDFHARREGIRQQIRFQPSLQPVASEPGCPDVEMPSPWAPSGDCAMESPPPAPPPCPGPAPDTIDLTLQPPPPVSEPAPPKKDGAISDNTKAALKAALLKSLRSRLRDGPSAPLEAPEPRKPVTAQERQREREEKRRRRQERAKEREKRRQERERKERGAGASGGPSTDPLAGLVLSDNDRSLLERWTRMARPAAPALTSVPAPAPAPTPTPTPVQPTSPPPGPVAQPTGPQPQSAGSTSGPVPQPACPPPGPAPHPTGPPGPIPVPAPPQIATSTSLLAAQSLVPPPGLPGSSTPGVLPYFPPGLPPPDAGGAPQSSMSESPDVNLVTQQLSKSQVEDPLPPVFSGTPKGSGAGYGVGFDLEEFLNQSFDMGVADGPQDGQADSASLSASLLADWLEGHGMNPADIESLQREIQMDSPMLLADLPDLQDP
# [16] = modulation of C. elegans fzo-1 (AID 1259413; call rule not given here;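 note: fzo-1 mutant C. elegans worms in liquid wells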); conditions: C. elegans fzo-1 modulator screen, mean read-out; stronger effect = higher value
# [17] = target: 6-phosphogluconate dehydrogenase, decarboxylating (Homo sapiens) (UniProt P52209); assay: inhibition of human phosphogluconate dehydrogenase – biochemical, recombinant enzyme, NADPH absorbance, primary screen (AID 1159550;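 active = at least 20% inhibition of 6-phosphogluconate dehydrogenase activity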); conditions: recombinant 6PGD, NADPH absorbance 341 nm; at 10 µM; stronger effect = higher value
# 6-phosphogluconate dehydrogenase, decarboxylating (Homo sapiens), sequence (P52209 whole entry, looked up): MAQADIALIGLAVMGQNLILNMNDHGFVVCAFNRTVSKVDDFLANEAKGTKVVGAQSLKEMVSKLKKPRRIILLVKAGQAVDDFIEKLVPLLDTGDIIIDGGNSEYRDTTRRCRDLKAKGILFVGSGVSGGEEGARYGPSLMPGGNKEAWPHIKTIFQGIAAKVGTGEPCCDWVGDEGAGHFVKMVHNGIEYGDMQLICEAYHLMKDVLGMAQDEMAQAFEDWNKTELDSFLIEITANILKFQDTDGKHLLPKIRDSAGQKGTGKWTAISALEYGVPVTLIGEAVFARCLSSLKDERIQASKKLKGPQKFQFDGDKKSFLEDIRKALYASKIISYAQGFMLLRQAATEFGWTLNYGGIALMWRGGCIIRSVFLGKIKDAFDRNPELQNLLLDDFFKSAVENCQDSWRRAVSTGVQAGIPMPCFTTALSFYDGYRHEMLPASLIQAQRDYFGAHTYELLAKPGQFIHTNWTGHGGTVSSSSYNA
# [18] = blockers of polyQ-driven CASP3 activation – cell-based (AID 1583); conditions: polyglutamine-induced caspase-3 activation, cell assay; stronger effect = higher value;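 tested at 10 µM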
# [19] = measured here: epithelial PC-3E GFP cell survival
# [20] = measured here: mesenchymal TEM4-18 mCherry cell survival
# [21] = MELAS cybrid survival, CellTiter-Glo 48 h, stronger effect = higher value
# [22] = Rieske KO mouse fibroblast survival, CellTiter-Glo 72 h
compound,measurement,setting,value
O=S(=O)(c1cccc2cnccc12)N1CCCNCC1,survival,[1],467 (active)
same,parasite load remaining,[2],62.2% (inactive) and 44.5% (inactive)
same,viability,[2],103% and 67.7%
same,insulin secretion stimulation,[3],4.95% (inactive)
same,viability decrease,[4],18.1% (inactive)
same,tube area decrease,[5],-19.8% (inactive)
same,GLP1 secretion stimulation,[6],-2.6% (inactive)
same,inhibition of viability,[7],24.3% (inactive)
same,viability decrease (inhibition),[8],-4.3% (inactive)
same,viability decrease (inhibition),[9],15.4% (inactive)
same,red/green cell ratio (normalised),[10],1.1 (inactive)
same,normalised cell number,[10]; [19],0.86
same,normalised cell number,[10]; [20],0.95
same,z-score,[11]; [21],-0.155 (inactive) and -0.944 (inactive)
same,z-score,[11]; [22],-1.52 and 0.0333
same,remaining NAD,[12],10 nM (inactive)
same,z-score,[13],-0.745 (inactive) and -1.1 (inactive)
NCCCC(O)(P(=O)(O)O)P(=O)(O)O,parasite load remaining,[2],53.9% (inactive) and 32.7% (inactive)
same,viability,[2],103% and 67.5%
same,insulin secretion stimulation,[3],2.3% (inactive)
same,viability decrease,[4],6.9% (inactive)
same,tube area decrease,[5],-27.4% (inactive)
same,GLP1 secretion stimulation,[6],1.2% (inactive)
same,inhibition of viability,[7],1.17% (inactive)
same,viability decrease (inhibition),[8],-1.7% (inactive)
same,viability decrease (inhibition),[9],-3.8% (inactive)
same,red/green cell ratio (normalised),[10],1.07 (inactive)
same,normalised cell number,[10]; [19],1
same,normalised cell number,[10]; [20],1.08
same,fold change,"[14]; stronger effect = lower value, cell number ratio, induced over uninduced",1.41 (inactive) and 0.87 (inactive) and 0.867 (inactive)
same,fold change,[14]; measured here: relative caspase fold change +Dox/-Dox,0.419 and 4.85 and 1.52
same,cell count,"[14]; measured here: total cells with miR-34 induction, stronger effect = lower value",8960 and 12100 and 9780
same,cell count,[14]; measured here: total cells without miR-34 induction,6340 and 13900 and 11300
same,z-score,[11]; [21],0.332 (inactive) and -1.05 (inactive) and 0.581 (inactive)
same,z-score,[11]; [22],0.0856 and -0.0862 and 0.207
same,remaining NAD,[12],10 nM (inactive)
same,luciferase signal,[15],144 AU (inactive)
same,z-score,[13],-2.05 (inactive) and 0.675 (inactive)
O=C(NCC1CCCCN1)c1cc(OCC(F)(F)F)ccc1OCC(F)(F)F (configuration not stated),survival,[1],2.25 (inactive)
same,parasite load remaining,[2],-2.69% (inactive) and 85.7% (inactive) and 46.8% (inactive)
same,viability,[2],26.8% and 98.2% and 100%
same,insulin secretion stimulation,[3],3.7% (inactive)
same,viability decrease,[4],-3.9% (inactive)
same,tube area decrease,[5],-3.2% (inactive)
same,GLP1 secretion stimulation,[6],1.7% (inactive)
same,inhibition of viability,[7],21.7% (inactive)
same,viability decrease (inhibition),[8],1.6% (inactive)
same,viability decrease (inhibition),[9],-7.6% (inactive)
same,mean signal,[16],257 (inactive)
same,z-score,[11]; [21],-0.524 (inactive) and 0.18 (inactive)
same,z-score,[11]; [22],0.614 and 0.91
same,luciferase signal,[15],68 AU (inactive)
same,z-score,[13],-1.51 (inactive) and -0.39 (inactive) and 0.37 (inactive)
C=C1CCC(=O)C(C)CCC2C1CC2(C)C (configuration not stated),inhibition,[17],14.7% (inactive)
COc1ccc(-c2coc3cc(O)c(OC)cc3c2=O)cc1,inhibition,[17],10.5% (inactive)
CC(C)(C)c1ccc(C(O)CCCN2CCC(C(O)(c3ccccc3)c3ccccc3)CC2)cc1 (configuration not stated),inhibition,[18],70.6%
same,survival,[1],3.75 (inactive)
same,insulin secretion stimulation,[3],5.9% (inactive)
same,viability decrease,[4],101% (active)
same,tube area decrease,[5],98.4% (active)
same,GLP1 secretion stimulation,[6],70% (active)
same,inhibition of viability,[7],102% (active)
same,viability decrease (inhibition),[8],142% (active)
same,viability decrease (inhibition),[9],103% (active)
same,red/green cell ratio (normalised),[10],0.94 (inactive)
same,normalised cell number,[10]; [19],1.26
same,normalised cell number,[10]; [20],1.18
same,z-score,[11]; [21],-0.29 (inactive) and -0.00284 (inactive)
same,z-score,[11]; [22],1.02 and 1.14
same,remaining NAD,[12],10 nM (inactive)
same,luciferase signal,[15],108 AU (inactive)
same,z-score,[13],-1.31 (inactive) and 0.135 (inactive)
